This is a sample that favours compounds with a hit; in the whole collection about 2.4% have one here.
Platelet DG rel: modulates dense granule release in human platelets. human platelet-rich plasma, SFLLRN dense granule ATP release, luminescence. inhibition, %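 (compounds screened at 7.5 µM in platelet-rich plasma)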. 300,000 tested, 0.22% active. AID 1663;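 active means mean replicate score, as percent of positive control, at or above 50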
SENP7 block: blocks the human protease SENP7; Q9BQF6; recombinant SENP7, Z-RLRGG-aminoluciferin luminescence, 40 min; inhibition, % at 5 µM; 330,000 tested, 1.5% active;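 active means inhibition above about 50% at the single test dose, limit read from the data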;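 further: plate controls were DMSO with enzyme for no effect and no enzyme buffer wells for full effect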
Target sequence (Q9BQF6 706-1050 limits assumed): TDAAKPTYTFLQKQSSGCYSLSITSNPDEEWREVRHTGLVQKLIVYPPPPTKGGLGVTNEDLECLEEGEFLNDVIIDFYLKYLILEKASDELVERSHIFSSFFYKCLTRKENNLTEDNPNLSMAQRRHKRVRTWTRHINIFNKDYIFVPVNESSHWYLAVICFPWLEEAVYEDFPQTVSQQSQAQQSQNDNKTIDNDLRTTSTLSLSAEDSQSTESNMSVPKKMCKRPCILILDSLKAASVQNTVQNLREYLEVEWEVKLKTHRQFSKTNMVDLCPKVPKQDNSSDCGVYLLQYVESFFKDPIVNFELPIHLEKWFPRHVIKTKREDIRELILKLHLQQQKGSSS
SENP8 block-1: inhibitors of human SENP8 protease | Q96LD8 | 360,000 tested, 0.64% active | AID 602440 | recombinant SENP8, Nedd8 substrate fluorescence | inhibition, % at 20 µM; in the data active means inhibition mostly above about 40%, no sharp cut-off; inactive means mostly below about 27%
Target sequence (Q96LD8 whole entry, looked up): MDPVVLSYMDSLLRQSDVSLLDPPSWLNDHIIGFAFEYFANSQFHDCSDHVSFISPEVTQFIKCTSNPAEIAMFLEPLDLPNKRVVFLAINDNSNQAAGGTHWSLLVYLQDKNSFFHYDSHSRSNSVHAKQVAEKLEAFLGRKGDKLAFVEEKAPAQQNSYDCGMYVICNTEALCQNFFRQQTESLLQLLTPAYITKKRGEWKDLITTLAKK
SENP6 inh: inhibitors of human SENP6 protease; inhibition, % at 10 µM; Q9GZR1; Recombinant SENP6 catalytic domain, aminoluciferin luminescence; 330,000 tested, 1.8% active;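 active means inhibition above about 50% at the single tested dose, limit read from the data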;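 further: plate controls were DMSO wells with enzyme for no effect and DMSO wells lacking enzyme for full effect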
SENP8 block-2: blocks the human protease SENP8; 330,000 tested, 1.2% active; inhibition, % at 10 µM; purified SENP8, Z-RLRGG-aminoluciferin cleavage, luminescence; Q96LD8; in the data active means inhibition above about 50%
SENP8 conf: SENP8 (human) inhibition, single concentration confirmation | shares compounds with SENP8 block-1 | inhibition, % at 25 µM | purified SENP8, Nedd8-AMC/pro-Nedd8 cleavage fluorescence, 30 min | 1,400 tested, 15% active; in the data active means inhibition mostly above about 39%, no sharp cut-off; inactive means mostly below about 34%
* marks the source's active call; other numbers are inactive results; · = no result shown.

SMILES	Platelet DG rel	SENP7 block	SENP8 block-1	SENP6 inh	SENP8 block-2	SENP8 conf
COc1ccc(-c2csc(NC(=S)NC(=O)/C=C/c3ccco3)n2)cc1Br	7	-3	43*	-13	-5	16
COc1cc(C(=O)NN=Cc2ccc(N(C)C)cc2)cc(OC)c1OC	·	·	-466	·	·	·
COc1ccc2nc(SCC(N)=O)[nH]c2c1	-1	10	13	-1	5	·
CN(C)S(=O)(=O)c1cccc(-c2cn3cc(Cl)ccc3n2)c1	-4	-8	-134	-6	-15	·
COc1cc(NC(=O)c2ccc([N+](=O)[O-])o2)ccc1NC(=O)c1ccco1	-1	7	44*	6	3	16
CC1CN(c2ccc([N+](=O)[O-])c(NCCOc3ccc(Cl)cc3)c2)CC(C)N1 (centres undefined)	0	-1	46*	2	-6	16
O=C(CNc1ccc2c(c1)OCO2)N/N=C\c1ccccc1Cl	-4	6	61*	7	3	15
Cc1ccc(Cn2nc(-c3ccccc3)nc2-c2ccccc2)cc1	-8	68*	44*	74*	59*	3
C[n+]1cccc2cccc([O-])c21	·	·	96*	·	·	58*
C[C@@H]1Cn2cnc(C(=O)N[C@@H](Cc3c[nH]c4ccccc34)C(=O)OC(C)(C)C)c2C(=O)N1	·	·	6	·	·	·
O=C(NNC(=O)c1cc2ccccc2o1)c1ccc(F)cc1	·	5	-58	8	-1	·
CCN(CC(=O)Nc1c(F)cccc1F)C(=O)c1ccc(S(=O)(=O)NCc2ccco2)cc1	8	-4	19	-6	2	·
CCOC(=O)Cc1csc(NC(=O)c2ccc3c(c2)OCO3)n1	2	20	3	15	-3	·
N#Cc1cccc(C#N)c1Oc1ccc(S(=O)(=O)Nc2ccc(Cl)cc2)cc1	6	8	0	-5	-6	·
Cc1ccc(Nc2nc(N)c([N+](=O)[O-])c(NCCO)n2)cc1C	3	4	48*	5	3	-1
CCOC(=O)CCN(C(=S)Nc1ccccc1)C1CCCCC1	·	·	-2	·	·	·
CC(SC(C)C(=O)NN=Cc1cccc(F)c1)C(=O)NN=Cc1cccc(F)c1 (centres undefined)	·	·	-4	·	·	·
CN1CCC2(CC1)N=C(c1ccc(F)cc1)C(=S)N2C(=O)c1ccccc1	1	2	55*	19	0	39*
O=C(Cc1ccc2c(c1)OCO2)NN=Cc1ccc([N+](=O)[O-])o1	·	-1	39*	3	-14	21
O=[N+]([O-])c1cc(Cl)ccc1NCCNc1ncc(C(F)(F)F)cc1Cl	2	3	43*	-17	0	13
O=C(c1cc2c(s1)CCCC2)N1CCN(Cc2ccc3c(c2)OCO3)CC1	2	3	34	6	-2	·
CCc1ccc(OCC(=O)O/N=C(\N)c2ccccn2)cc1	-4	·	18	·	·	·
COC(=O)c1ccc(C(=O)Nc2ccc3nc(-c4ccncc4)[nH]c3c2)cc1	-6	-6	-2	11	-8	·
COC(=O)c1[nH]cnc1C(=O)c1ccccc1	4	4	54*	-4	0	6
COc1ccccc1CNC(=O)COC(=O)c1nc(Cl)ccc1Cl	-3	-9	-5	-4	-12	·
SMILES	Platelet DG rel	SENP7 block	SENP8 block-1	SENP6 inh	SENP8 block-2	SENP8 conf
CCS(=O)(=O)N1CCCC(C(=O)N2CCc3ccccc3C2)C1 (centres undefined)	0	4	53*	1	5	54*
COC(=O)CCCC1=CC2=CC(=O)C(C)(OC(=O)c3cccs3)C(=O)C2=CN1C1CCCC1 (centres undefined)	2	3	46*	7	9	49*
COc1ccc(-n2c(C)cc(C(=O)COC(=O)c3ccc(O)cc3O)c2C)cc1	·	1	4	5	-1	·
O=C(Nc1ccc([N+](=O)[O-])cc1)Nc1ccon1	2	1	15	0	-11	·
N#C/C(=C\c1ccc(OCc2ccc(Cl)cc2)cc1)C(=O)Nc1cccc(C(=O)O)c1	-2	-10	13	-6	-4	·
Cc1cc(C)cc(Nc2ccc([N+](=O)[O-])nc2[N+](=O)[O-])c1	2	2	41*	7	1	15
NC(=S)NN=Cc1c[nH]c2nccnc12	·	·	18	·	·	·
CC1(C)C(=O)C=CC(=O)C(C)(C)C(=O)C=CC(=O)C(C)(C)C2=CC=C(O2)C(C)(C)C(=O)C=CC1=O	·	·	48*	·	·	12
COc1ccccc1C(=O)Nc1ccc2c(c1)nc1n2CCN(C2CCCCC2)C1	-4	-1	-482	7	6	·
CCC(=O)N(CCC(Cc1ccccc1)c1ccc2c(c1)OCO2)Cc1ccccc1F (centres undefined)	-1	2	40*	7	8	14
CC1(Oc2ccc3ccccc3c2)CCN(Cc2ccc(OC(F)(F)F)cc2)C1 (centres undefined)	·	·	7	·	·	·
CC(C)CNC(=O)c1ccccc1C(=O)NC1(C(=O)NCC(C)C)CCCC1	·	·	10	·	·	·
COc1cc(C2(c3ccc(O)c(OC)c3)C(=O)Nc3c(C)cc(Br)cc32)ccc1O	5	10	40*	-10	-8	15
CN1CCc2nc(SCC(=O)Nc3ccc(OC(F)(F)F)cc3)c(C#N)c(-c3cccs3)c2C1	3	1	45*	28	5	23
Cc1ccccc1N(C(=O)c1csnn1)C(C(=O)NC1CCCC1)c1ccncc1 (centres undefined)	4	3	4	5	-1	·
CSCC[C@H](NC(=O)[C@@H]1CSC2c3ccccc3C(=O)N21)C(=O)NC1CCCC1 (some centres undefined)	5	7	7	7	9	·
COc1ccc(NC(=O)CN2CCc3ccccc3C2)cc1S(=O)(=O)N1CCOCC1	-7	-6	47*	5	-10	8
NC(=O)NCCC1=CCCCC1	0	-4	8	7	-5	·
Cc1nc(NC(=O)c2cc3c(s2)CCCCC3)sc1C(=O)N(C)C	-14	14	-127	2	0	·
COc1ccc(OC)c(NC(=O)Nc2nnc(COCCO)s2)c1	·	·	-9	·	·	·
Cc1nccn1CC1CCc2c(c3ccccc3n2C)C1=O (centres undefined)	1	-12	-6	-4	6	·
O=[N+]([O-])c1ccc(N2CCCCC2)cc1NCCOc1ccccc1	-20	-2	40*	-3	-10	20
O=[N+]([O-])c1c(Nc2ccc(O)cc2)cc(N2CCOCC2)c2nonc12	3	3	49*	-13	-3	29

Bioassay records from PubChem.
